# An excerpt weighted towards active compounds, which were near 5.3% of everything screened.
# PfM18AAP inh-1: blocks P. falciparum M18 aspartyl aminopeptidase; recombinant PfM18AAP, H-Glu-NHMec fluorogenic cleavage; inhibition, % at 7.35 µM; 290,000 compounds, 1.2% hits; AID 1822;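 active means inhibition above the campaign mean inhibition over all tested compounds plus 3 SD, cut at about 28% in these data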;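 further: 0% = plate median of test compound wells and 100% = 2 mM ZnCl2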
# ALR inh: human ALR oxidase inhibition via reduced H2O2. P55789. purified ALR, DTT oxidation, H2O2 HRP-luminol luminescence. 290,000 compounds, 3.8% hits. inhibition, % (concentration not given with the values);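 active means mean replicate inhibition above about 79%, with every replicate also reaching it, limit read from the data; inconclusive means only one of the two criteria met; inactive means mean below limit and not every replicate reaching it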
# HIF act: HIF pathway transcriptional activation; AID 1910; U2OS HRE-luciferase reporter, luminescence; normalized: DMSO 0%, desferrioxamine 100%; activation, % at 7.5 µM (by protocol); 300,000 compounds, 0.32% hits;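 active means mean activation of at least 10% of the iron chelator positive control signal, with at least half of replicates also reaching 10%; inconclusive means mean and replicate majority disagree about reaching 10%; inactive means mean and most replicates under 10%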
# SUMO Mot1 rescue: inhibitors of SUMOylation pathway: yeast Mot1-301 growth rescue. S. cerevisiae Mot1-301 growth rescue, ATP luminescence, 38.5C; percent above DMSO median, 100 means doubled. growth rescue, % at 18.8 µM. 320,000 compounds, 1% hits;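 active means every valid replicate shows activation above 250% relative to neutral control wells; inactive means the rest, any valid replicate at or below 250%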;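 further: OY570 slx delta 5 strain wells were the positive control but not used for scaling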
# PfM18AAP inh-2: PfM18AAP inhibition, confirmation; shares compounds with PfM18AAP inh-1; recombinant PfM18AAP, H-Glu-NHMec fluorogenic cleavage; inhibition, % at 7.35 µM; 2,400 compounds, 28% hits; AID 2170;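 active means mean inhibition over replicate wells above the hit cutoff set for the earlier primary screen, cut at about 29% in these data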;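 further: 0% = median of test compound wells and 100% = 2 mM ZnCl2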
# CTSL1 confirm: Cathepsin L (human) inhibition, confirmation | 2,400 tested, under 10 active | purified cathepsin L1, Z-Leu-Arg-MCA fluorescence | shares compounds with PfM18AAP inh-1 | AID 2178 | inhibition, % at 5.96 µM;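 active means average inhibition across replicates above the hit cutoff set in the earlier primary screen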;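 further: 0% = median of test compound wells and 100% = Z-Phe-Ala-diazomethylketone 1 µM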
# Target sequence (P07711 whole entry, looked up): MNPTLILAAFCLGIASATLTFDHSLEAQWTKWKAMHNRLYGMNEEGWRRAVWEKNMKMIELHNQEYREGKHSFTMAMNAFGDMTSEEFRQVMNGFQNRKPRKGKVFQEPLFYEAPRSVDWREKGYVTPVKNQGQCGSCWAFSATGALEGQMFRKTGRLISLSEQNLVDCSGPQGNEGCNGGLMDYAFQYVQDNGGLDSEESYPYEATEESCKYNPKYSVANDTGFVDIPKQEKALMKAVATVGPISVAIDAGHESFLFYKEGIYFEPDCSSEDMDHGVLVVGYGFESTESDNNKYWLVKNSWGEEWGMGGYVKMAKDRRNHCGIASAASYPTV
# Active calls of the source: *; ? = inconclusive; / = no result shown.
SMILES,PfM18AAP inh-1,ALR inh,HIF act,SUMO Mot1 rescue,PfM18AAP inh-2,CTSL1 confirm
Cc1cc(/C=N/NC(=O)CC#N)c(C)n1-c1ccc([N+](=O)[O-])cc1,34*,10,0,0,-50,-7
Cc1ccc(S(=O)(=O)CCC(=O)OCC(=O)c2cc(C)ccc2C)cc1,/,-4,1,-4,/,/
c1cc(SSc2ccncc2)ccn1,62*,-14,0,-23,50*,-1
Cc1cc(NC(=O)CN2CCN(c3ccc(O)cc3)CC2)no1,35*,99*,0,75,-13,1
COc1ccccc1NC(=O)c1c(Nc2ccccc2F)sc(C(=O)Nc2cccc(Cl)c2)c1N,-3,-22,0,-21,/,/
CCC(C)N(C)C1CCN(C(=S)Nc2cccc(SC)c2)CC1 (stereo not given),41*,-3,-1,67,-21,1
COc1ccc(C)cc1NC(=O)Nn1cnnc1,62*,-28,0,-9,56*,-2
Fc1ccccc1NC(=S)Nn1cnnc1,75*,0,0,218,54*,-5
COc1cc(/C=N/NC(=O)CC#N)cc(Br)c1O,57*,12,0,443,-15,0
OC(CN1CCOCC1)C12CC3CC(CC(C3)C1)C2 (stereo not given),-1,-3,0,116,/,/
COc1ccc(CSc2nc3ccccc3[nH]2)cc1,-10,-8,3,12,/,/
Cc1ccc(S(=O)(=O)N2Cc3ccccc3CC2C(=O)Nn2cnnc2)cc1 (stereo not given),41*,0,0,-3,36*,-3
CCN1C(=O)N(C)C(N(O)C(=O)NC)C1(C)C (stereo not given),42*,/,0,12,-59,-4
O=C(O)COc1ccc(/C=N/n2c(COc3ccccc3)nc3ccccc3c2=O)cc1,-2,3,1,290,/,/
CCCCCCn1c(N)c(C#N)c2ccc([N+](=O)[O-])cc2c1=O,4,-4,-1,79,/,/
CC1=C/C(=N\NC(=O)c2ccc(O)cc2)CC1,-6,-4,0,352,/,/
Cc1cc(N/N=C/c2ccc(O)cc2)nc(NS(=O)(=O)c2ccccc2)n1,43*,4,-1,-8,-43,5
CCOCCCNC(=O)C1(O)c2cc(Br)ccc2NC(=O)N1c1ccc(OCC)cc1 (stereo not given),7,-25,0,-1,/,/
O=C(Nn1cnnc1)c1ccccc1-c1ccccc1,56*,10,0,-10,64*,-6
O=C(CN1C(=O)S/C(=C\c2ccccc2)C1=O)NCCCn1ccnc1,19,-14,0,10,/,/
O=C(O)C1OC(Oc2c(-c3ccc(O)c(O)c3)oc3cc(O)cc(O)c3c2=O)C(O)C(O)C1O (stereo not given),65*,99*,-1,-12,43*,4
COc1ccc(/C=N/Nc2ncc(Br)cn2)c(OC)c1,38*,-7,5,-11,-47,-3
CCNC(=S)NNC(=O)c1ccoc1C,33*,47,0,5,-16,4
Cc1cc(=O)[nH]c2c(N=Nc3ccc(O)cc3)c(N)nn12,61*,/,0,/,62*,6
CCOc1ccccc1/C=N/Nc1ccnc(=O)[nH]1,-13,-6,-39,-24,/,/
SMILES,PfM18AAP inh-1,ALR inh,HIF act,SUMO Mot1 rescue,PfM18AAP inh-2,CTSL1 confirm
COc1cccc(NC(=O)Nn2cnnc2)c1,63*,-2,1,-21,49*,1
CC(C)(C)c1nnc(N/N=C/c2ccc(Br)cc2)n(N)c1=O,43*,/,1,1,-38,2
CCc1c(C)sc(NC(=O)c2noc(C)c2[N+](=O)[O-])c1C#N,37*,0,0,4,-36,-3
COc1ccc(OC)c(C(C(=O)NC2CCCCC2)N(Cc2ccco2)C(=O)c2ccccn2)c1 (stereo not given),-8,/,0,4,/,/
Cc1cc(/C=N/Nc2ccc([N+](=O)[O-])cn2)c(C)n1-c1ccccc1,51*,2,1,/,-20,3
C[C@@H](CSc1ccccc1)CN1CC[C@H](C(C)(C)C)CCC1=O,-14,-4,0,-5,/,/

# Screening data (PubChem BioAssay)
